In PubChem BioAssay (NCATS) one finds outcome and Potency data, which are given here for eleven compounds.

Results filed as inconclusive are left out. Entries that show only a call come without a potency. Calls of active or inactive are those of the source. The call rests on the fitted dose curve; in most records, active means well fitted curve in the direction sought with a large enough effect; inconclusive means small, poorly fitted or top-dose-only effect, or another doubt; inactive means no such curve, though single readings can be large; an effect the other way counts as inactive or inconclusive.

The first experiment concerns Zika virus NS2B-NS3 protease (linked construct). The experiment can be described thus: Primary screen NINDS Rhodamine qHTS for Zika virus inhibitors (AID 1347160). Further: nearly all actives have a fitted effect of over 55% in size. Further: potency means the concentration at half of the fitted maximal effect. As to conditions: purified NS2B-NS3 protease, Rhodamine110 substrate fluorescence; series mostly up to 57.1 µM. The essentials:
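Each compound, titrated, sat 15 min with 25 nM linked protease before 1.5 microM Rhodamine110 substrate went in. Fluorescence gain over the next 15 min, in pH 8.0 Tris with Tween 20, gave Hill-fitted curves.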
As to `C/C=C(/C)C(=O)OC1CC(C)(C)CC2C3=CCC4C5(C)CCC(O[C@@H]6O[C@H](C(=O)O)[C@@H](O)[C@H](O)[C@H]6O[C@@H]6O[C@H](CO)[C@H](O)[C@H](O[C@@H]7OC[C@H](O)[C@H](O)[C@H]7O[C@@H]7O[C@H](CO)[C@@H](O)[C@H](O)[C@H]7O)[C@H]6O)C(C)(C)C5CCC4(C)C3(C)C(O)C(O)C12CO` (some centres not stated), the outcome is “inactive [at 10.7 µM]”.

Turning to `Nc1nc2c(nc(Br)n2[C@@H]2O[C@@H]3COP(=O)(O)O[C@H]3[C@H]2O)c(=O)[nH]1`, the Potency entry is “inactive”.

For the compound `CC[C@H](C(=O)Nc1ccccc1N1CCCC1)c1ccccc1`, the Potency result is “inactive”.

With `CCn1c2ccccc2c2cc(Nc3ccnc(NCCCN4CCOCC4)n3)ccc21`, the Potency entry is “inactive”.

Regarding `Cc1cc(OCCCS(C)(=O)=O)cc(C)c1-c1cccc(COc2ccc3c(c2)OCC3CC(=O)O)c1` (configuration not stated), the Potency result was “inactive”.

As to `CCCCCc1ccc(/C=C/C(=O)Nc2cc(Cl)ccc2C(=O)O)cc1`, the Potency is 2 µM (active).

Tested on in a further experiment: not listed separately
The experiment can be described thus: Confirmatory screen NINDS Rhodamine qHTS for Zika virus inhibitors (AID 1347161). Further: potency means the concentration at half of the fitted maximal effect; nearly all actives have a fitted effect of over 60% in size. As to conditions: purified enzyme assay, Rhodamine110 substrate fluorescence, 15 min; series mostly up to 114 µM. The essentials: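 Purified NS2B-NS3 protease with the NS2B hydrophilic domain joined by a flexible linker (25 nM) in 10 mM Tris-HCl pH 8.0, 0.01% Tween 20, preincubated 15 min at RT with compound; Rhodamine110 peptide substrate 1.5 µM; fluorescence change over 15 min; 4-parameter Hill fit.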
For `CCC(C)/C=C(C)/C=C/C1=CC2=CC(=O)C3(C)OC(C)(O)C(C(=O)OC)C3C2=CO1` (configuration not stated), the Potency was 21.5 µM (active).

Regarding `CC#C[C@@H](CC(=O)O)c1ccc(OCc2cccc(-c3ccc(C(F)(F)F)cc3)c2)cc1`, the Potency was 0.987 µM (active).

Consider `CC(C)C[C@H](C(=O)O)c1cc(-c2ccc(C(F)(F)F)cc2)cc(-c2ccc(C(F)(F)F)cc2)c1`, for which the Potency was 3.5 µM (active).

For `Cc1cc(OCCCS(C)(=O)=O)cc(C)c1-c1cccc(COc2ccc3c(c2)OCC3CC(=O)O)c1` (configuration not stated), the Potency was 7.84 µM (active).

As for `CCCCCc1ccc(/C=C/C(=O)Nc2cc(Cl)ccc2C(=O)O)cc1`, the Potency is 1.75 µM (active).

The subject of a further experiment is Zika virus NS2B-NS3 protease (linked construct). The experiment can be described thus: 384 well plate NINDS Rhodamine confirmatory qHTS for Zika virus inhibitors (AID 1347164). Further: nearly all actives have a fitted effect of over 65% in size. Further: potency means the concentration at half of the fitted maximal effect. As to conditions: rhodamine-110 peptide substrate fluorescence; series mostly up to 100 µM. The essentials: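 Linked protease at a final 5 nM, 30 nM or 60 nM was preincubated ~15 min with compounds, then given 10 microM Ac-LKRR-Rhodamine 110. Fluorescence (ex 485/em 538 nm) after 25 min in the dark at room temperature.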
(In general: Quantitative high-throughput screening tests each substance at several concentrations.)
For the compound `CC#C[C@@H](CC(=O)O)c1ccc(OCc2cccc(-c3ccc(C(F)(F)F)cc3)c2)cc1`, the Potency is 5.62 µM (active).

On to `CC(C)C[C@H](C(=O)O)c1cc(-c2ccc(C(F)(F)F)cc2)cc(-c2ccc(C(F)(F)F)cc2)c1`, for which the Potency result was “inactive”.

On to `CCCCCc1ccc(/C=C/C(=O)Nc2cc(Cl)ccc2C(=O)O)cc1`, for which the Potency is 22.4 µM (active).

Tested on in a further experiment: not listed separately
The experiment can be described thus: HepG2 cells viability qHTS for Zika virus inhibitors (AID 1347168). As to conditions: Zika counter-screen; series mostly up to 45.9 µM. The procedure, abridged:
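To flag cytotoxic protease inhibitors, viability is measured by ATP-dependent luminescence (CellTiter Glo) after cells attached overnight receive compound for 24 to 48 hours in DMEM with 4% FBS.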
On to `CCC(CC)(NC(=O)C(C)C)C(=O)N[C@@H](CCCN=C(N)N)C(=O)NC1(C(=O)NC(c2ccc(F)cc2)c2ccc(F)cc2)CCCC1`, for which the compound was called inactive.

`CC#C[C@@H](CC(=O)O)c1ccc(OCc2cccc(-c3ccc(C(F)(F)F)cc3)c2)cc1`: the call was inactive.

Consider `CC(C)C[C@H](C(=O)O)c1cc(-c2ccc(C(F)(F)F)cc2)cc(-c2ccc(C(F)(F)F)cc2)c1`, for which the result was inactive.

As for `CCCCCc1ccc(/C=C/C(=O)Nc2cc(Cl)ccc2C(=O)O)cc1`, the compound was called inactive.

Tested on in a further experiment: not listed separately
The experiment can be described thus: Tertiary RLuc qRT-PCR qHTS assay for Zika virus inhibitors (AID 1347169). Further: nearly all actives have a fitted effect of over 55% in size. Further: potency means the concentration at half of the fitted maximal effect. As to conditions: infected Vero cells, reporter luminescence, 48-72 h; series mostly up to 45.9 µM. The procedure, abridged:
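Vero cells (1,000 per well) plated overnight at 37 degrees C, treated with compound in DMSO, then infected with recombinant ZIKV-RLuc (Cambodian) at MOI 1-2 for 48-72 hrs. Live-cell Renilla luciferase substrate added; luminescence read after 1-1.5 hrs.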
Turning to `CCC(C)/C=C(C)/C=C/C1=CC2=CC(=O)C3(C)OC(C)(O)C(C(=O)OC)C3C2=CO1` (configuration not stated), the Potency result is “inactive”.

As to `CCC(CC)(NC(=O)C(C)C)C(=O)N[C@@H](CCCN=C(N)N)C(=O)NC1(C(=O)NC(c2ccc(F)cc2)c2ccc(F)cc2)CCCC1`, the Potency entry is “inactive”.

As to `COc1ccc(CCO[C@@H]2O[C@H](CO[C@H]3OC[C@](O)(CO)[C@H]3O)[C@@H](OC(=O)/C=C/c3ccc(O)c(O)c3)[C@H](O[C@@H]3O[C@@H](C)[C@H](O)[C@@H](O)[C@H]3O)[C@H]2O)cc1OC`, the Potency entry is “inactive”.

`CC(C)C[C@H](C(=O)O)c1cc(-c2ccc(C(F)(F)F)cc2)cc(-c2ccc(C(F)(F)F)cc2)c1`: the Potency was 9.3 µM (active).
